# According to PubChem BioAssay (NCI):
# About 83,000 compounds went through this panel and 20% of them were active in at least one assay; those are over-represented in the sample as a whole.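 Cells were grown in 96-well plates and exposed to the test compound at a single concentration for 48 hours; results are reported as percent growth, with values below 10 considered active.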 A number with no mark means an inactive call. Activity calls are given as the source filed them.
# Tests used:
# Assay in all cases: NCI-60 one-dose screen, 48 h (100 = growth as untreated, 0 = no growth, -100 = all killed)
# Settings in all cases: 10 µM unless noted
# [1] = test system: HCT-15 colon
# [2] = test system: HT29 colon
# [3] = test system: SNB-75 CNS
# [4] = test system: SNB-19 CNS
# [5] = test system: U251 CNS
# [6] = test system: PC-3 prostate
# [7] = test system: SK-MEL-5 melanoma
# [8] = test system: UACC-62 melanoma
# [9] = test system: LOX IMVI melanoma
# [10] = test system: SK-MEL-28 melanoma
# [11] = test system: SK-MEL-2 melanoma
# [12] = test system: EKVX NSCLC
# [13] = test system: SN12C renal
# [14] = test system: UO-31 renal
# [15] = test system: TK-10 renal
# [16] = test system: ACHN renal
# [17] = test system: CAKI-1 renal
# [18] = test system: CCRF-CEM leukemia
# [19] = test system: MOLT-4 leukemia
SMILES,growth [1],growth [2],growth [3],growth [4],growth [5],growth [6],growth [7],growth [8],growth [9],growth [10],growth [11],growth [12],growth [13],growth [14],growth [15],growth [16],growth [17],growth [18],growth [19]
CC(C)(C)c1cc(/C=N/NC(=O)c2ccccc2NC(=O)c2cccs2)c(O)c(C(C)(C)C)c1,17.1%,25.3%,34.9%,40.6%,13.8%,30.3%,22.9%,13.1%,-34.2% (active),51.5%,36.9%,35%,40.6%,10.7%,28.8%,21.9%,19.8%,4.59% (active),16.5%
O=S(=O)(NCCNc1nccc(-c2c(-c3cccc(F)c3)nc3sccn23)n1)c1ccc(Cl)cc1,31.8%,36%,78.9%,66.5%,55.2%,56.9%,36.5%,44.3%,43.7%,74.7%,79.8%,66.3%,48.7%,23.8%,88.5%,35.7%,41.1%,50.4%,46.8%
Cc1cc(C(=O)/C=C/c2ccc[nH]2)ccc1-n1ccc(C(F)(F)F)n1,84.1%,89.9%,63.2%,85.1%,25.9%,6.59% (active),98.2%,84%,90.8%,100%,96.5%,87.4%,63.4%,-92.1% (active),95.6%,98.9%,83.8%,13.1%,70.6%
COc1cc2nc(-c3ccc(C(F)(F)F)cc3)cc(OCCCN3CCCC3)c2cc1OC,13.1%,20.9%,-19% (active),67.5%,50.6%,41.7%,-18.2% (active),-25% (active),-53.1% (active),71.9%,49.3%,65%,44.5%,31.5%,100%,39.1%,-7.36% (active),38.5%,46.2%
C=CCN1C(=O)/C(=C/C(=O)OC)S/C1=N\NC(=O)c1cc2ccc1/C=C\c1ccc(cc1)/C=C\2,66.9%,46%,78.1%,84.7%,81.8%,48.4%,92.5%,77.2%,78.8%,102%,97.3%,90.8%,86.9%,75.4%,108%,87.9%,87.8%,22.9%,35.4%
O=C1Nc2cc(-c3cccc(O)c3)ccc2/C1=C/c1ccc[nH]1,9.89% (active),83.3%,-13.7% (active),43.4%,25.9%,35.4%,6.19% (active),24.1%,7.66% (active),16.4%,3.73% (active),22.6%,15.5%,-1.56% (active),16.4%,11%,5.88% (active),13.4%,15.4%
NC1=NN=C(N)C1=Cc1cc2ccccc2n2nnnc12,104%,104%,94.3%,95.8%,89%,86.6%,101%,93.2%,85.1%,116%,102%,77%,97.9%,77.1%,114%,102%,91.1%,97.5%,94.6%
Brc1ccc(Nc2csc(-c3ccccn3)n2)cc1,67.4%,81.4%,72.3%,96%,101%,85.3%,95.4%,67.1%,72.1%,109%,96.4%,85.4%,91.6%,52.2%,119%,82.4%,63.6%,97.2%,96.6%
COc1ccc(C(=O)c2cc(C)c(OC)c(C)c2)c(OC)c1OC(=O)C(Cl)Cl,3.34% (active),22.4%,56.3%,22.2%,13.5%,19.1%,-20.8% (active),29.3%,20.3%,53.3%,24.4%,58.4%,30.1%,35.3%,50.9%,18.3%,39.8%,11.1%,20.7%
O=c1[nH]nc(-c2ccccc2)c2sc3ncc(-c4ccc(Br)cc4)n3c12,94.5%,9.13% (active),19.7%,44.7%,38.9%,50.2%,78.9%,47.5%,36.9%,57.6%,18.4%,67.3%,46.1%,73.3%,109%,75.7%,56.1%,22.4%,41.7%
CCSCC1CC(O)(c2ccccc2)CC(c2ccc(F)cc2)O1 (stereo unspecified),17.4%,2.51% (active),33.1%,36.1%,20.8%,9.83% (active),-36% (active),29.2%,4.29% (active),26.9%,4.62% (active),15.2%,-68.9% (active),28.6%,21.9%,3.1% (active),-25.2% (active),22.9%,-11.9% (active)
CCOC(=O)[C@@H](C)C[C@H](Cc1ccccc1)NC(=O)c1csc([C@@H](C[C@H](C(C)C)N(C)C(=O)[C@@H](NC(=O)[C@H]2C[C@H](O[Si](C)(C)C(C)(C)C)CCN2C)C(C)C)OC(C)=O)n1,-6.05% [9.25 µM] (active),-71.7% [9.25 µM] (active),7.94% [9.25 µM] (active),5.09% [9.25 µM] (active),-17.3% [9.25 µM] (active),6.78% [9.25 µM] (active),-14.5% [9.25 µM] (active),4.13% [9.25 µM] (active),4.27% [9.25 µM] (active),24.2% [9.25 µM],-21.2% [9.25 µM] (active),24.1% [9.25 µM],3.13% [9.25 µM] (active),8.06% [9.25 µM] (active),12.1% [9.25 µM],5.74% [9.25 µM] (active),15.9% [9.25 µM],0.176% [9.25 µM] (active),1.33% [9.25 µM] (active)
COc1cc2c(-c3cc4c(cc3CNCCc3ccc5c(c3)OCO5)OCO4)cccc2c(OC)c1O,59.4%,92%,44.9%,87.4%,75.1%,60.9%,78.8%,79.1%,72.8%,97.6%,92.9%,77.4%,78.8%,45.5%,102%,79.2%,54.9%,79.5%,56.5%
COc1ccc(/C=C2\Oc3cc(OCCCN4CCCCC4)ccc3C2=O)cc1OC,76.4%,59.3%,78.9%,93.7%,94.2%,79.6%,94.5%,99.1%,81.7%,105%,108%,91.5%,93.5%,67.9%,89.1%,93.2%,92.8%,28.9%,83.3%
